PubChem BioAssay (NCATS)
Where “and” joins values, the source holds several entries; their conditions need not be identical. Equal entries are not always repeated. Inconclusive results are not listed. Entries that show only a call come without a potency. Where a structure was tested more than once in an assay, its records may differ in their call. Calls of active or inactive are those of the source. Calls follow the shape of the dose curve; as a rule, active = well fitted curve in the direction sought with a large enough effect; inconclusive = small, poorly fitted or top-dose-only effect, or another doubt; inactive = no such curve, though single readings can be large; an effect the other way counts as inactive or inconclusive.

How the values were obtained:
[1] = biological target: Glutathione peroxidase 1 (Homo sapiens) (UniProt P07203); test: Primary qHTS Assay for Inhibitors of Recombinant Selenoprotein Glutathione Peroxidase 1 (GPX1) (AID 1845191); also: nearly all actives have a fitted effect of over 65% in size; also: potency is read from the fitted curve at half-maximal effect
Chain of Glutathione peroxidase 1 (Homo sapiens) (P07203 whole entry, looked up): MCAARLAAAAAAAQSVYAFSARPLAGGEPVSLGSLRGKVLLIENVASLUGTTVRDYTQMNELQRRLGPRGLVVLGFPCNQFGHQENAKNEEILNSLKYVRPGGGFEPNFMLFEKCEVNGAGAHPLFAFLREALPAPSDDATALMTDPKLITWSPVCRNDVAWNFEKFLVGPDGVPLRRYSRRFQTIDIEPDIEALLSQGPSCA
Method in brief: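 NADPH consumption tracked by fluorescence at 340/450 nm between t=0 and t=15 min, room temperature. Final mix: 10 nM GPX1, 100 nM glutathione reductase, 1 mM GSH, 0.5 mM NADPH, 0.5 mM cumene hydroperoxide, 0.01% BSA; 30 min compound–enzyme preincubation.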

[2] = biological target: Phospholipid hydroperoxide glutathione peroxidase GPX4 (Homo sapiens) (UniProt P36969); test: Primary qHTS Assay for Inhibitors of Recombinant Selenoprotein Glutathione Peroxidase 4 (GPX4) (AID 1845192); also: nearly all actives have a fitted effect of over 65% in size
Chain of Phospholipid hydroperoxide glutathione peroxidase GPX4 (Homo sapiens) (P36969 whole entry, looked up): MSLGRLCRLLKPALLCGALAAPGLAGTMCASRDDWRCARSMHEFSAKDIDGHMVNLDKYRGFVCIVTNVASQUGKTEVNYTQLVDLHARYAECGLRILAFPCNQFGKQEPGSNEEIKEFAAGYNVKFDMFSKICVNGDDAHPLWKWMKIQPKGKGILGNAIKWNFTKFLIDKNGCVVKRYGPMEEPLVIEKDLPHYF
Method in brief: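 NADPH consumption followed by fluorescence at 340/450 nm, t=0 and after 15 min at room temperature. Reaction started with cumene hydroperoxide (0.5 mM final) after 30 min compound–GPX4 preincubation; final 200 nM GPX4, 100 nM GR, 1 mM GSH, 0.5 mM NADPH.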

[3] = Quantitative High-Throughput drug screen in 47 multiple myeloma cell lines against the NCATS MIPE library collection: FR4_PLB cell viability assay (AID 1918924; also: nearly all actives have a fitted effect of over 35% in size; also: potency is read from the fitted curve at half-maximal effect)
Method in brief: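 Myeloma cells (500 per well) were exposed to MIPE 4.0 compounds by pin transfer and incubated 48 hours at 37C, 5% CO2. Viability was read as ATP by CellTiter-Glo luminescence, normalised to DMSO (100%) and media-only (0%) wells.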

[4] = Quantitative High-Throughput drug screen in 47 multiple myeloma cell lines against the NCATS MIPE library collection: EJM_DSMZ cell viability assay (AID 1918926; also: nearly all actives have a fitted effect of over 30% in size; also: potency is read from the fitted curve at half-maximal effect)
Method in brief: (§1)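 CellTiter-Glo ATP luminescence gave viability after 48 h compound treatment at 37C of 500 multiple myeloma cells per well. Normalisation used DMSO-only wells as 100% and media-only wells as 0% viability; primary qHTS of approved and investigational drugs.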

[5] = Quantitative High-Throughput drug screen in 47 multiple myeloma cell lines against the NCATS MIPE library collection: AMO1_DSMZ cell viability assay (AID 1918927; also: nearly all actives have a fitted effect of over 30% in size; also: potency is read from the fitted curve at half-maximal effect)
Method in brief: as §1

[6] = Quantitative High-Throughput drug screen in 47 multiple myeloma cell lines against the NCATS MIPE library collection: Delta47_JCRB cell viability assay (AID 1918925; also: nearly all actives have a fitted effect of over 45% in size; also: potency is read from the fitted curve at half-maximal effect)
Method in brief: as §1

[7] = biological target: Luciferin 4-monooxygenase (Photinus pyralis) (UniProt P08659); test: Primary firefly luciferase (FLuc) qHTS assay for identification of artifact compounds. (AID 1845220); also: series mostly up to about 54 µM; nearly all actives have a fitted effect of over 60% in size
Method in brief: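 Compounds sat 15 min at room temperature with 10 uM luciferin and 10 uM ATP (pH 7.6 Tris acetate). Firefly luciferase (10 nM final) was then added, and luminescence was read 5 min later. Data normalized to no-enzyme and DMSO controls were Hill-fitted.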

[8] = Primary redox qHTS assay for identification of artifact compounds. (AID 1845223)
Method in brief: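 Redox-cycling detection via DTT (250 uM final) oxidation coupled to Amplex Red (25 uM)/HRP (250 mU/mL) in HBSS. 15 min preincubation plus 30 min after DTT, room temperature. Ex/Em 525/598 nm; 4-parameter Hill fit against DMSO and 10 uM DA3003.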

SMILES | Potency [1] | Potency [2] | Potency [3] | Potency [4] | Potency [5] | Potency [6] | Potency [7] | outcome [8]
O=c1cc(-c2ccccc2)oc2cc(O)cc(O)c12 | inactive | inactive | inactive | inactive | 16.6 µM (active) | – | – | –
C[C@H](NC(=O)c1sccc1OCc1ccc(Cl)cc1)c1ccccc1 | inactive | inactive | – | – | – | 20.9 µM (active) | – | –
C[C@H](NC(=O)C(=O)Nc1ccccc1C(C)(C)C)C(=O)N[C@@H](CC(=O)O)C(=O)COc1c(F)c(F)cc(F)c1F | inactive | inactive | – | inactive | 4.69 µM (active) | inactive | – | –
O=c1cc(-c2cccc3c2Sc2ccccc2S3)oc(N2CCOCC2)c1 | inactive | inactive | 26.4 µM (active) | – | 16.6 µM (active) | 5.26 µM (active) | – | –
COc1ccc2cccc(CCNC(C)=O)c2c1 | inactive | inactive | – | inactive | inactive | inactive | – | –
CC(C)(Cc1ccc2ccccc2c1)NC[C@@H](O)COc1cccc(Cl)c1C#N | inactive | inactive | inactive | inactive | inactive | – | – | –
c1ccc2c(-c3cnn4cc(-c5ccc(N6CCNCC6)cc5)cnc34)ccnc2c1 | inactive | inactive | – | 11.8 µM (active) | – | – | – | –
Cc1ccc(C(C)(O)c2nc3ccccc3s2)c(C)c1 (configuration not stated) | inactive | inactive | – | – | 20.9 µM (active) | inactive | – | –
N#Cc1ccc(NC(=O)Nc2ccccc2Br)c2n[nH]nc12 | inactive | inactive | inactive | – | 14.8 µM (active) | – | – | –
Cc1cnc(C(=O)O)c[n+]1[O-] | inactive | inactive | inactive | inactive | inactive | – | – | –
O=c1c(O)c(-c2ccc(O)cc2)oc2cc(O)cc(O)c12 | inactive | inactive | inactive | – | 9.35 µM (active) | 20.9 µM (active) | – | –
NC(CO)(CO)CCc1ccc(Sc2cccc(OCc3ccccc3)c2)cc1Cl | inactive | inactive | – | – | 20.9 µM (active) | 9.35 µM (active) | – | –
COc1cccc([C@@H](C)NCCCc2ccccc2Cl)c1 | inactive | inactive | – | inactive | – | – | – | –
O=c1c(-c2ccc(O)cc2)coc2cc(O)ccc12 | inactive | inactive | inactive | inactive | inactive | – | – | –
N#C[C@H]1C[C@H]2C[C@@H]2N1C(=O)[C@@H](N)C12CC3CC(CC(O)(C3)C1)C2 | inactive | inactive | inactive | inactive | inactive | – | – | –
O=C(O)CCC1CCC(c2cc(F)ccc2F)(S(=O)(=O)c2ccc(Cl)cc2)CC1 (configuration not stated) | inactive | inactive | – | inactive | 5.9 µM (active) | 5.9 µM (active) | – | –
COc1cccc(-c2cc(=O)c3ccccc3o2)c1N | inactive | inactive | – | inactive | 16.6 µM (active) | 2.64 µM (active) | – | –
NC(=O)[C@@H](CCC(F)(F)F)N(Cc1ccc(-c2ncon2)cc1F)S(=O)(=O)c1ccc(Cl)cc1 | inactive | inactive | 16.6 µM (active) | 20.9 µM (active) | inactive | – | – | –
CC(=O)Oc1cc2c(s1)CCN(C(C(=O)C1CC1)c1ccccc1F)C2 (configuration not stated) | 16.1 µM (active) and inactive and 20.2 µM (active) | inactive | – | – | 1.87 µM (active) | 3.32 µM (active) | – | –
COc1ccc(-c2nc(N3CCOCC3)c3sc(CN(C)c4ncc(C(=O)NO)cn4)cc3n2)cn1 | inactive | inactive | – | 0.0042 µM (active) | 0.001 µM (active) | – | – | –
O=c1cc(-c2ccc(O)cc2)oc2cc(O)cc(O)c12 | inactive | inactive | – | 4.18 µM (active) | – | 10.5 µM (active) | – | –
CC#CCn1c(N2CCC[C@@H](N)C2)nc2c1c(=O)n(Cc1nc(C)c3ccccc3n1)c(=O)n2C | inactive | inactive | – | inactive | inactive | – | – | –
CC(C)OC(=O)C(C)(C)Oc1ccc(C(=O)c2ccc(Cl)cc2)cc1 | inactive | inactive | – | 10.5 µM (active) | inactive | – | – | –
CC(C)n1cnc2c(NCCCCCCNC(=O)OC(C)(C)C)nc(NCCO)nc21 | inactive | inactive | – | 20.9 µM (active) | 4.69 µM (active) | 14.8 µM (active) | – | –
Nc1ncnc2c1nc(Cl)n2[C@@H]1O[C@H](CO)[C@@H](O)[C@@H]1O | inactive | inactive | – | 18.7 µM (active) | 2.35 µM (active) | 23.5 µM (active) | – | –
N#CC1(c2ccc(NC(=O)c3cccnc3NCc3ccncc3)cc2)CCCC1 | inactive | inactive | – | inactive | inactive | – | – | –
N[C@@]1(C(=O)O)CS(=O)(=O)[C@H]2[C@H](C(=O)O)[C@H]21 | inactive | – | – | inactive | – | 9.35 µM (active) | – | –
CO[C@H]1C=CO[C@@]2(C)Oc3c(C)c(O)c4c(O)c(c5c(c4c3C2=O)NC2(CCN(CC(C)C)CC2)N=5)=NC(=O)C(C)=CC=C[C@H](C)[C@H](O)[C@@H](C)[C@@H](O)[C@@H](C)[C@H](OC(C)=O)[C@H]1C | – | inactive | – | – | – | inactive | inactive | inactive
